Source: PubChem BioAssay (National Center for Advancing Translational Sciences (NCATS))
This is a sample that favours compounds with a hit; in the whole collection about 21% have one here.
Pf growth 48h – P. falciparum growth inhibition at 48 hours (one generation); P. falciparum luciferase growth in erythrocytes, 48 h; Potency, µM (series often up to 28.7 µM), for the others: at the top dose activity change, negative = inhibition, hits mostly inhibitors; hit rate 5.9% among 310,000; AID 504832; active = well fitted inhibition curve with a large enough effect; inconclusive = small, poorly fitted or top-dose-only effect, or another doubt; inactive = no such curve, though single readings can be large or run the other way; note: potency is the fitted concentration of half-maximal effect; % is set by controls: 0 for no effect and ±100 for the full control effect
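Compounds are pin-transferred into medium, infected erythrocytes (2% hematocrit, 0.1% parasitemia final) are added, and plates sit one parasite generation at 37 C in 5% CO2. Detection reagent is then added and luminescence measured.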
NS1 inh – inhibitors of influenza NS1 protein function | Potency, µM (highest dose often 46.1 µM), for the others: top-dose activity, positive = more growth | hit rate 0.4% among 270,000 | AID 2326; note: potency is the fitted concentration of half-maximal effect; actives are rising curves; nearly all actives have a fitted effect of over 50% in size
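Recovery from NS1-induced slow growth read by OD600 in budding yeast switched to galactose assay medium (pH 6.0, -URA) at 1:100 dilution. Compound 23 nl per well; the matching strain lacking NS1 serves as control.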
CHX counter – affects cycloheximide protein synthesis inhibition readout, counter-screen; max response, %; hit rate 12% among 300,000; cell reporter, cycloheximide protein synthesis inhibition counterscreen; in the data active = max response mostly above about 13%, no sharp cut-off; inactive = mostly below about 14%; note: read at 38.3 µM for the half of the compounds with a filed dose; 0% is about no effect
SARS PLpro yeast – blocks SARS-CoV papain-like protease in a yeast assay; S. cerevisiae expressing SARS-CoV PLpro, growth rescue; Potency, µM (doses to about 32.9 µM), for inactives: top-dose activity, positive = growth rescue, usual class: activators; hit rate 0.19% among 330,000; note: potency is the fitted concentration of half-maximal effect; 0% is about no effect; nearly all actives have a fitted effect of over 55% in size
Shiga inhibitor – blocks Shiga toxin action in Vero cells. Vero cells, Shiga toxin protein synthesis inhibition reporter. inhibition, % at 38.7 µM. hit rate 9.2% among 290,000. AID 2315; in the data active = inhibition mostly above about 28%, no sharp cut-off; inactive = mostly below about 43%; note: 0% is about no effect
Pf growth 96h – P. falciparum growth inhibition at 96 hour, primary screen for plastid delayed-death inhibitors; P. falciparum luciferase reporter growth, 96 h; Potency, µM (highest dose often 28.7 µM), for the others: at the highest dose activity change, negative = inhibition, usual class: inhibitors; hit rate 6.9% among 320,000; AID 504834; active = well fitted inhibition curve with a large enough effect; inconclusive = small, poorly fitted or top-dose-only effect, or another doubt; inactive = no such curve, though single readings can be large or run the other way; note: potency is the fitted concentration of half-maximal effect; % is set by controls: 0 for no effect and ±100 for the full control effect
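Two parasite generations (96 h, 37 C, 5% CO2) of compound exposure in infected erythrocytes (0.05% parasitemia, 2% hematocrit). Luciferase-reporter P. falciparum; decreased luminescence indicates inhibited growth, aimed at apicoplast-acting delayed death.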
Starred values were filed as active, the others as inactive; [ ] = dose if it differs, or a comment. Unless noted, calls come from the whole dose curve.

For CCC[N+](CC#CCO)(CC#Cc1ccccc1)CCC the results were Pf growth 48h inconclusive, NS1 inh 3.3%, CHX counter -1.8, SARS PLpro yeast 0.4%, Shiga inhibitor 11.2 and Pf growth 96h inconclusive.
For Cc1cc(C)cc(OCCCOc2cccc3cccnc23)c1 the results were Pf growth 48h -11.8%, NS1 inh -109.4%, CHX counter 4.7, SARS PLpro yeast -31.6%, Shiga inhibitor -16.2 and Pf growth 96h 38.7%.
For COc1ccc([C@]23Cc4cc(C#N)ccc4[C@H](O2)c2c(cc(C)n(Cc4ccccc4)c2=O)O3)cc1 the results were Pf growth 48h 1.9µM*, NS1 inh 21.8%, CHX counter 8.0, SARS PLpro yeast 1.6%[6.58 µM], Shiga inhibitor inactive and Pf growth 96h -3.8%[5.75 µM].
Screening Cc1ccc(N(CCC(=O)Nc2nnc(C3CC3)s2)S(=O)(=O)c2ccccc2)cc1 returned Pf growth 48h inconclusive, NS1 inh 1.7%, CHX counter 1.2, SARS PLpro yeast 7.8%, Shiga inhibitor -0.5 and Pf growth 96h inconclusive.
Screening CC1=C(c2ccccc2)C(=S)NC(C)(C)C1 returned Pf growth 48h inconclusive, NS1 inh 2.5%, CHX counter 1.2, SARS PLpro yeast 0.0%, Shiga inhibitor 14.4 and Pf growth 96h inconclusive.
Screening CCN(CC)C(=O)c1ccc(NC(=O)c2cc(S(=O)(=O)N3CCCCCC3)ccc2OC)cc1 returned Pf growth 48h 7.38µM*, SARS PLpro yeast -0.1% and Pf growth 96h 9.28µM*.
Screening Cc1cccc(OCc2nnc(SC(C)C(=O)Nc3ccc(N4CCOCC4)cc3)o2)c1 (stereo not drawn) returned SARS PLpro yeast 0.5%.
`Clc1ccccc1/C=C/c1ccnc2ccccc12` gave Pf growth 48h 1.4%, NS1 inh -50.9%, CHX counter 45.7*, SARS PLpro yeast -0.6%, Shiga inhibitor 62.8* and Pf growth 96h inconclusive.
Screening O=C(Nc1ccc(F)cc1)C1CCCCC1 returned Pf growth 48h 3.5%, NS1 inh -3.7%, CHX counter 12.2, SARS PLpro yeast -0.4%, Shiga inhibitor 34.4 and Pf growth 96h -17.0%[5.75 µM].
`O=C(Nc1ccc(Cl)cc1)N1CC2CC(C1)c1cccc(=O)n1C2` (stereo not drawn) gave Pf growth 48h 8.3%, NS1 inh -15.9%, CHX counter 28.0*, SARS PLpro yeast -0.8%, Shiga inhibitor 33.1 and Pf growth 96h 28.7%.
`Cc1cccc(NC(=O)c2ccc(Cl)c(S(=O)(=O)N3CCCCC3)c2)n1` gave Pf growth 48h 56.6%, SARS PLpro yeast 4.6% and Pf growth 96h 97.8%.
COc1ccc([C@]23Cc4cc(C#N)ccc4C(O2)C2=C(CC4(CCCCC4)OC2=O)O3)cc1 was read as Pf growth 48h inconclusive, NS1 inh inconclusive, CHX counter -1.6, SARS PLpro yeast -2.2%[6.58 µM], Shiga inhibitor inactive and Pf growth 96h 0.757µM*.
`CC1(C)O[C@@H]2[C@H](O1)[C@@H](COS(=O)(=O)O)O[C@H]2n1cc(Br)c(=O)[nH]c1=O` gave SARS PLpro yeast 4.5%.
Screening COc1nc(OC)nc(N2CCC(C(=O)NCc3cccs3)CC2)n1 returned Pf growth 48h -21.5%, NS1 inh 0.5%, CHX counter -2.5, SARS PLpro yeast 7.4%, Shiga inhibitor 8.4 and Pf growth 96h inconclusive.
`O=[N+]([O-])c1cc(C(F)(F)F)ccc1NC1CCN(Cc2ccccc2)CC1` gave Pf growth 48h 7.38µM*, NS1 inh -69.1%, CHX counter 1.0, SARS PLpro yeast -3.9%, Shiga inhibitor -5.7 and Pf growth 96h 6.2%.
Cc1ccc(-c2nc3cnccn3c2Nc2ccc3c(c2)OCO3)o1 was read as Pf growth 48h inconclusive, NS1 inh -38.3%, CHX counter -3.0, SARS PLpro yeast -2.5%, Shiga inhibitor 11.9 and Pf growth 96h inconclusive.
Cc1ccc(C(=O)N(CCN2CCCCC2)CC2CCCN(C3CCCC3)C2)s1 (stereo not drawn) was read as Pf growth 48h inconclusive, NS1 inh -6.0%, CHX counter 32.9*, SARS PLpro yeast inconclusive, Shiga inhibitor 71.7* and Pf growth 96h 0.0%.
Screening C[C@H]1c2cccc(O)c2C(O)=C2C(=O)C3(O)C(O)=C(C(N)=O)C(=O)[C@@H](N(C)C)[C@@H]3[C@@H](O)[C@@H]21 (stereo partly drawn) returned Pf growth 48h 4.65µM* and Pf growth 96h 0.37µM*.
CCC(=O)Nc1cc2nn(-c3ccccc3)nc2cc1Cl was read as Pf growth 48h 199.7%, NS1 inh 12.1%, CHX counter 42.8*, SARS PLpro yeast 0.2%, Shiga inhibitor 79.9* and Pf growth 96h -3.3%.
`Cc1ccc(N(CC(=O)NCc2cccnc2)S(C)(=O)=O)cc1C` gave Pf growth 48h 11.2%, NS1 inh 4.6%, CHX counter 1.3, SARS PLpro yeast 0.1%, Shiga inhibitor -12.9 and Pf growth 96h 4.15µM*.
For C[C@H]1c2cccc(O)c2C(=O)C2C(=O)C3(O)C(=O)C(C(N)=O)C(=O)[C@@H](N(C)C)[C@@H]3[C@@H](O)[C@@H]21 (stereo partly drawn) the results were SARS PLpro yeast 12.9%.
`COc1ccc(C#Cc2ccc3c(=O)c4ccccc4n(C)c3c2)cc1` gave Pf growth 48h -41.3%, NS1 inh 17.9%, CHX counter 4.3, SARS PLpro yeast -1.1%, Shiga inhibitor 17.2 and Pf growth 96h 8.28µM*.
Screening O=S(=O)(NC1=NCCCCC1)c1ccc2ccccc2c1 returned Pf growth 48h 28.5%, NS1 inh -4.7%, CHX counter 23.3*, SARS PLpro yeast 18.2%, Shiga inhibitor 20.9 and Pf growth 96h 35.5%.
For Cc1ccc(C2CCN(C(=S)Nc3cccc(C)c3)C2)cc1 (stereo not drawn) the results were Pf growth 48h -25.9%, CHX counter 20.3*, SARS PLpro yeast -11.7%, Shiga inhibitor 33.6* and Pf growth 96h -18.8%.
CC(=O)NCCn1c(SCc2ccccc2F)nc2ccccc2c1=O was read as Pf growth 48h -4.0%, NS1 inh -8.4%, CHX counter -4.0, SARS PLpro yeast -3.4%, Shiga inhibitor -17.7 and Pf growth 96h inconclusive.
`Cc1cn(CCC(=O)Nc2ccc(N3CCOCC3)cc2)c2ccccc12` gave Pf growth 48h 7.5%, NS1 inh -5.5%, CHX counter 65.6*, SARS PLpro yeast -1.9%, Shiga inhibitor 60.9* and Pf growth 96h inconclusive.
Screening O=C(COc1ccc(Cl)cc1)Nc1ccccc1Cl returned Pf growth 48h inconclusive, NS1 inh -27.5%, CHX counter 49.2*, SARS PLpro yeast 0.0%, Shiga inhibitor 75.9* and Pf growth 96h inconclusive.
For Cn1c(=O)c2c(SCC(=O)N3CCOCC3)nc(-c3ccccc3Cl)nc2n(C)c1=O the results were Pf growth 48h -2.5%, NS1 inh 9.6%, CHX counter 0.5, SARS PLpro yeast 23.5%, Shiga inhibitor -3.9 and Pf growth 96h inconclusive.
